Values joined by “and” are separate entries in the source; they are usually repeats but may differ in a detail not shown here. Equal values may be shown once. Results filed as inconclusive are left out. Where a structure was tested more than once in an assay, its records may differ in their call. Active and inactive are the calls of the source. Unless noted, calls follow the shape of the dose curve; as a rule, active = well fitted curve in the direction sought with a large enough effect in the repeat runs; inconclusive = weak or mixed curves; inactive = no such curve, though single readings can be large; an effect the other way counts as inactive or inconclusive.
Tests used:
[1] = qHTS assay to identify small molecule HDAC inhibitors - cell viability counter screen (AID 1259365); also: series mostly up to about 92 µM; nearly all actives have a fitted effect of over 50% in size
How it was run: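 Cytotoxicity was gauged in wild-type HCT-116 cells after a brief 2hr treatment with DMSO-dissolved compounds at 37C and 5% CO2, using CellTiter-Glo luminescence developed for 30min at room temperature.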

[2] = qHTS assay to identify small molecule agonists of the sonic hedgehog signaling (Shh) pathway - cell viability counter screen (AID 1259366); also: nearly all actives have a fitted effect of over 50% in size; also: potency is read from the fitted curve at half-maximal effect
How it was run: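 Stable Gli1-Luc NIH/3T3 clone, 2,000 cells/well. Compound exposure 24hr at 37C. Read-out: CellTiter-Fluor fluorescence.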

[3] = qHTS assay to identify small molecule antagonists of the sonic hedgehog signaling (Shh) pathway - cell viability counter screen (AID 1259367); also: nearly all actives have a fitted effect of over 55% in size
How it was run: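 After a 4 hr settling period, 3T3 Gli1-Luc cells were treated with DMSO-dissolved chemicals and conditioned medium, kept 24 hr at 37C in 5% CO2, and assayed for viability by CellTiter-Fluor fluorescence following 1 hr reagent incubation.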

[4] = qHTS assay to identify small molecule agonists of the sonic hedgehog signaling (Shh) pathway (AID 1259368; calls by dose curve;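 also: NIH/3T3-derived 3T3Gli1-Luc cells carrying a stable Gli1-driven firefly luciferase reporter; series mostly up to about 92 µM; nearly all actives have a fitted effect of over 15% in size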)
How it was run: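 A Gli1 transcriptional response element controlled firefly luciferase in 3T3Gli1-Luc cells. Compounds and a positive control were added 4 hr after plating, and cells were incubated a further 24 hr at 37 C before luminescence detection.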

[5] = qHTS assay to identify small molecule agonists of the androgen receptor (AR) signaling pathway in the presence of an antagonist - cell viability counter screen (AID 1259379); also: nearly all actives have a fitted effect of over 25% in size; also: potency is read from the fitted curve at half-maximal effect;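 as to activity change, negative = cytotoxicity: MDA-kb2 human breast cancer cells carrying an MMTV luciferase reporter; series mostly up to about 92 µM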
How it was run: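 Seed MDA-kb2 at 3,000 cells/well; incubate 5 hr, 37C, 0% CO2. Add nilutamide to 3.0uM final, then pin compounds at 15 concentrations. Incubate 16 hr. Add CellTiter-Fluor at 15 hr, read fluorescence after 1 hr.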

[6] = qHTS assay to identify small molecule agonists of the estrogen receptor beta (ER-beta) signaling pathway - cell viability counter screen (AID 1259380); also: nearly all actives have a fitted effect of over 30% in size
How it was run: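 CellTiter-Glo read, 30 min RT, same wells as bla assay; cells ER-beta-UAS-bla HEK293T; 16 hr compound, 37C; medium 2% charcoal-stripped FBS.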

[7] = qHTS assay to identify small molecule antagonists of the estrogen receptor beta (ER-beta) signaling pathway - cell viability counter screen (AID 1259382); also: series mostly up to about 92 µM; nearly all actives have a fitted effect of over 55% in size
How it was run: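 In this multiplexed counter screen, cells were seeded at 2,000 per well in medium with 2% charcoal-stripped FBS and incubated 6 hr before compound and 1nM final E2 were added. Sixteen hours later, ATP-based luminescence reported viability.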

[8] = qHTS assay to identify small molecule agonists or antagonists of the thyroid stimulating hormone receptor (TSHR) signaling pathway - wild type cell line counter screen (AID 1259384; calls by dose curve)
How it was run: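 Wild-type HEK293 cells were plated 18 h at 37 C/5% CO2, pin-dosed with compound plus Ro20-1724 medium, held 30 min at room temperature, then given cAMP-d2 and anti-cAMP-cryptate; fluorescence was read after 1 h. Fifteen concentrations, triplicate.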

[9] = target: Thyrotropin receptor (Homo sapiens) (UniProt P16473); assay: qHTS assay to identify small molecule antagonists of the thyroid stimulating hormone receptor (TSHR) signaling pathway (AID 1259385; calls by dose curve; also: nearly all actives have a fitted effect of over 20% in size)
Thyrotropin receptor (Homo sapiens), sequence (P16473 whole entry, looked up): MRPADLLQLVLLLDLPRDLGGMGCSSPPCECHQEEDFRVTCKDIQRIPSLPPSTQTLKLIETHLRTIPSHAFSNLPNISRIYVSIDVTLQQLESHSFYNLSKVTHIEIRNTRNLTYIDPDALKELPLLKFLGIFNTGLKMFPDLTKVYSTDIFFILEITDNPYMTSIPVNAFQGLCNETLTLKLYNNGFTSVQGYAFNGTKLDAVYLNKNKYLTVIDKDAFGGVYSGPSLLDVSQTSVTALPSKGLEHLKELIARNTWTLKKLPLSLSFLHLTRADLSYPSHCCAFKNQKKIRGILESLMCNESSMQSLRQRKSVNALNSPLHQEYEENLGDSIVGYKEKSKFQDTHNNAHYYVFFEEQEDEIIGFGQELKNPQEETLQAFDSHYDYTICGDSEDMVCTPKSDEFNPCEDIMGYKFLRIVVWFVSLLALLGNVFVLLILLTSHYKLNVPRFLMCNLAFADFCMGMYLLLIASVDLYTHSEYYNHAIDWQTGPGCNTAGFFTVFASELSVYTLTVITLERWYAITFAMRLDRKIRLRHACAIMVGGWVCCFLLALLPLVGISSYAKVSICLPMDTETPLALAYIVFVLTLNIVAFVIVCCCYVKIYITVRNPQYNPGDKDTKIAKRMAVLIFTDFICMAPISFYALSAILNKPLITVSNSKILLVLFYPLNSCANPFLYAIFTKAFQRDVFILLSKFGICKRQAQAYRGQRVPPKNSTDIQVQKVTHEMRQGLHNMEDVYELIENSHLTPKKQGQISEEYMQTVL
How it was run: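 TSHR-HEK293 cells were plated and held 18 h at 37C/5% CO2, then given compound plus Ro20-1724 and stimulated with TSH at 1.5 ng/mL final. After 30 min at room temperature, cAMP was detected with cAMP-d2/anti-cAMP-cryptate (1 h) by fluorescence.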

[10] = qHTS assay to identify small molecule agonists of the estrogen receptor alpha (ER-alpha) signaling pathway in the presence of an antagonist - cell viability counter screen (AID 1259386);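 also: series mostly up to about 92 µM; cells exposed to compounds for 22 h at 37 °C before the viability read; nearly all actives have a fitted effect of over 30% in size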
How it was run: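 Viability counter screen using VM7Luc4E2 (full-length ER-alpha, four ERE-luciferase). The cells were treated with compounds alongside ICI-182,780 10.0nM for 22hr, and live-cell protease fluorescence was quantified with CellTiter-Fluor.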

[11] = target: Progesterone receptor (Homo sapiens) (UniProt P06401); assay: qHTS assay to identify small molecule agonists of the progesterone receptor (PR) signaling pathway (AID 1346784; calls by dose curve; also: nearly all actives have a fitted effect of over 30% in size; also: potency is read from the fitted curve at half-maximal effect)
Progesterone receptor (Homo sapiens), sequence (P06401 whole entry, looked up): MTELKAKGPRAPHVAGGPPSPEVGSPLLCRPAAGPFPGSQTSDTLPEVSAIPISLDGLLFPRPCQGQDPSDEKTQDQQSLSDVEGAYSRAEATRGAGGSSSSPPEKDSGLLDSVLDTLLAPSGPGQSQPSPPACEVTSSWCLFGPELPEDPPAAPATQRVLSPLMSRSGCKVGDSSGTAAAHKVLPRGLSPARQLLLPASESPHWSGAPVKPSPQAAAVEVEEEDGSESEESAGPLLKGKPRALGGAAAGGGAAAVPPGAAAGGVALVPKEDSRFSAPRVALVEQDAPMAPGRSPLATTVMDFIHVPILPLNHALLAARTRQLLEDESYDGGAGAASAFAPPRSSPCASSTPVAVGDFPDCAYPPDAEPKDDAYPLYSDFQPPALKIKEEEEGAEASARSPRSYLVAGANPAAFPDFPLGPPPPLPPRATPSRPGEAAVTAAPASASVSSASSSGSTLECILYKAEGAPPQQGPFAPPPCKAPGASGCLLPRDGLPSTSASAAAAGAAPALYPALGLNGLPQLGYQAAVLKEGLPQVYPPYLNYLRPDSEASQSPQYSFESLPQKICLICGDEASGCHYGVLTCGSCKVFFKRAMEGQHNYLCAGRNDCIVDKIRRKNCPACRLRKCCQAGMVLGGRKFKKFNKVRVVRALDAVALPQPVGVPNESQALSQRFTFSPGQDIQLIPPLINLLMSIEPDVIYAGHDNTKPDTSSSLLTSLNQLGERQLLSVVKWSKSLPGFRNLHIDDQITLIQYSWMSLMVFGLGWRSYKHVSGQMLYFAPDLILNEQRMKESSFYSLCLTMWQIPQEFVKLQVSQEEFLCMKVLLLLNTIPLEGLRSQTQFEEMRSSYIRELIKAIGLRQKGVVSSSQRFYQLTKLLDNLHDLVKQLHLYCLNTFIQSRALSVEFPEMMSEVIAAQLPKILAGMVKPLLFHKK
How it was run: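 The screen uses PR-UAS-bla HEK 293T cells in charcoal-stripped serum (2%). Compounds are applied for 16 hr at 37C after a 6 hr pre-incubation, and reporter activity is detected with a FRET beta-lactamase substrate after 2 hr at room temperature.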

[12] = target: Progesterone receptor (Homo sapiens) (UniProt P06401); assay: qHTS assay to identify small molecule antagonists of the progesterone receptor (PR) signaling pathway (AID 1346795; active = well fitted inhibition curve with a large enough effect in the signal ratio in the repeat runs, not every such curve was filed as active; the % refers to the signal ratio; also: potency is read from the fitted curve at half-maximal effect)
How it was run: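 After 6 hr plating at 37C in 2% stripped-serum medium, PR-UAS-bla HEK293T cells got compounds, then 1 nM R5020. Sixteen hours later, LiveBLAzer substrate was applied for 2 hr at room temperature and fluorescence was recorded.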

[13] = qHTS assay to identify small molecule antagonists of the progesterone receptor (PR) signaling pathway - cell viability counter screen (AID 1346798); also: series mostly up to about 92 µM; nearly all actives have a fitted effect of over 50% in size
How it was run: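 Viability was determined by ATP-based luminescence (CellTiter-Glo) in PR-UAS-bla HEK293T cells cultured in 2% charcoal-stripped serum and incubated 16 hr with compounds under R5020 stimulation.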

[14] = qHTS assay to identify small molecule agonists of the progesterone receptor (PR) signaling pathway - cell viability counter screen (AID 1346799; calls by dose curve; also: nearly all actives have a fitted effect of over 45% in size)
How it was run: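 Viability was scored by ATP luminescence (CellTiter-Glo, 30 min, room temperature) in the same wells used for the reporter readout, after 16 hr compound exposure of PR-UAS-bla HEK293T cells.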

[15] = qHTS assay to identify small molecule antagonists of the TGF-beta/Smad signaling pathway - cell viability counter screen (AID 1346824); also: nearly all actives have a fitted effect of over 50% in size
How it was run: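 SBE-bla HEK 293T cells were plated overnight at 37 C, then given compounds in DMSO plus TGF-beta1 (added as 0.25 ng/mL solution) for 5 hr. After the bla read, CellTiter-Glo was added to the same wells and luminescence read after 30 min at room temperature.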

[16] = target: Estrogen receptor beta (Homo sapiens) (UniProt Q92731); assay: qHTS assay to identify small molecule agonists of the estrogen receptor beta (ER-beta) signaling pathway (AID 1259377; active = well fitted activation curve with a large enough effect in the signal ratio in the repeat runs, not every such curve was filed as active; the % refers to the signal ratio)
Estrogen receptor beta (Homo sapiens), sequence (Q92731 whole entry, looked up): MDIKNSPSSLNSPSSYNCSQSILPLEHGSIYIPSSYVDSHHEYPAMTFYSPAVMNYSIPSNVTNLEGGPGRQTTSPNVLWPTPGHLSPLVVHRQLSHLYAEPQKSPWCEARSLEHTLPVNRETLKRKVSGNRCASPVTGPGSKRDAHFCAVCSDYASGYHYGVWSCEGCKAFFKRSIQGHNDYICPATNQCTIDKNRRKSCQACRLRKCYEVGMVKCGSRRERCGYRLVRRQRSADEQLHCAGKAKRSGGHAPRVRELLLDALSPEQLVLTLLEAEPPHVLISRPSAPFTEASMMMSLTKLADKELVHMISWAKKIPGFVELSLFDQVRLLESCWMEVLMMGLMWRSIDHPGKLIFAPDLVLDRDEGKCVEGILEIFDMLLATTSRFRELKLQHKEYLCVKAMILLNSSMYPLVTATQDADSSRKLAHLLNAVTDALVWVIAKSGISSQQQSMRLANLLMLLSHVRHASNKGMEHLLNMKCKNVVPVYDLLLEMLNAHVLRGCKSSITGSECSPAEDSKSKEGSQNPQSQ
How it was run: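 Measured by fluorescence intensity from a B/G FRET beta-lactamase substrate (2 h, room temperature) in ER-beta-UAS-bla HEK293T cells treated with DMSO-dissolved compounds for 16 hr at 37C and 5% CO2.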

[17] = target: Estrogen receptor beta (Homo sapiens) (UniProt Q92731); assay: qHTS assay to identify small molecule antagonists of the estrogen receptor beta (ER-beta) signaling pathway (AID 1259378; active = well fitted inhibition curve with a large enough effect in the signal ratio in the repeat runs, not every such curve was filed as active; the % refers to the signal ratio)
How it was run: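 ER-beta-UAS-bla HEK293T (GripTite) cells in 2% charcoal-stripped FBS medium were preincubated 6 hr at 37C, dosed with compound, then stimulated with 1 nM E2 (final) for 16 hr; beta-lactamase reporter read by B/G FRET fluorescence after 2 hr substrate loading.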

[18] = target: Estrogen receptor (Homo sapiens) (UniProt P03372); assay: qHTS assay to identify small molecule agonists of the estrogen receptor alpha (ER-alpha) signaling pathway in the presence of an antagonist (AID 1259383; calls by dose curve; also: top concentration of the series differs between compounds; nearly all actives have a fitted effect of over 15% in size)
Estrogen receptor (Homo sapiens), sequence (P03372 whole entry, looked up): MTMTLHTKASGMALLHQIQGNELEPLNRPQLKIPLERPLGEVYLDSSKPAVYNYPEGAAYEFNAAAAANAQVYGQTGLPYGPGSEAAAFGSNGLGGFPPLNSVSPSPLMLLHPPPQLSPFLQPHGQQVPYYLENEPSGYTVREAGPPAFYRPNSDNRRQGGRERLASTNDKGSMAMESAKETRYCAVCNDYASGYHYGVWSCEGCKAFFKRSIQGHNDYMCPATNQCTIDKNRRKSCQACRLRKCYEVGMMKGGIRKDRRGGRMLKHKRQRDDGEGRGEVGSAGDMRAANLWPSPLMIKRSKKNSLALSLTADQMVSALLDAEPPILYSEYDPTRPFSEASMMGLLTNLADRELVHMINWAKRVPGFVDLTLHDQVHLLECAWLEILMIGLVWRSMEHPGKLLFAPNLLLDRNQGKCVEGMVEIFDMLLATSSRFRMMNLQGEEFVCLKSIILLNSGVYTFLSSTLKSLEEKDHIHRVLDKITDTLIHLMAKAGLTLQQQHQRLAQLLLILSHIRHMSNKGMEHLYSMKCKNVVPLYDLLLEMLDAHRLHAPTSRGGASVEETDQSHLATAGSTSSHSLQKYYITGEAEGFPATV
How it was run: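 Stably transfected VM7Luc4E2 reporter cells, kept 5 days in charcoal-stripped serum, received ICI-182,780 at 10.0nM final before compound addition. Following 22hr incubation at 37C and 5% CO2, luciferase signal was read by luminescence.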

[19] = qHTS assay to identify small molecule antagonists of the sonic hedgehog signaling (Shh) pathway (AID 1259369; calls by dose curve; also: nearly all actives have a fitted effect of over 45% in size; also: potency is read from the fitted curve at half-maximal effect)
How it was run: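 For antagonist detection, the reporter line received test compounds together with conditioned medium, incubated 24hr at 37 C, 5% CO2, then luminescence was recorded following 30min room-temperature luciferase reagent incubation.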

[20] = target: Androgen receptor (Homo sapiens) (UniProt P10275); assay: qHTS assay to identify small molecule agonists of the androgen receptor (AR) signaling pathway in the presence of an antagonist (AID 1259381; calls by dose curve; also: nearly all actives have a fitted effect of over 15% in size)
Androgen receptor (Homo sapiens), sequence (P10275 whole entry, looked up): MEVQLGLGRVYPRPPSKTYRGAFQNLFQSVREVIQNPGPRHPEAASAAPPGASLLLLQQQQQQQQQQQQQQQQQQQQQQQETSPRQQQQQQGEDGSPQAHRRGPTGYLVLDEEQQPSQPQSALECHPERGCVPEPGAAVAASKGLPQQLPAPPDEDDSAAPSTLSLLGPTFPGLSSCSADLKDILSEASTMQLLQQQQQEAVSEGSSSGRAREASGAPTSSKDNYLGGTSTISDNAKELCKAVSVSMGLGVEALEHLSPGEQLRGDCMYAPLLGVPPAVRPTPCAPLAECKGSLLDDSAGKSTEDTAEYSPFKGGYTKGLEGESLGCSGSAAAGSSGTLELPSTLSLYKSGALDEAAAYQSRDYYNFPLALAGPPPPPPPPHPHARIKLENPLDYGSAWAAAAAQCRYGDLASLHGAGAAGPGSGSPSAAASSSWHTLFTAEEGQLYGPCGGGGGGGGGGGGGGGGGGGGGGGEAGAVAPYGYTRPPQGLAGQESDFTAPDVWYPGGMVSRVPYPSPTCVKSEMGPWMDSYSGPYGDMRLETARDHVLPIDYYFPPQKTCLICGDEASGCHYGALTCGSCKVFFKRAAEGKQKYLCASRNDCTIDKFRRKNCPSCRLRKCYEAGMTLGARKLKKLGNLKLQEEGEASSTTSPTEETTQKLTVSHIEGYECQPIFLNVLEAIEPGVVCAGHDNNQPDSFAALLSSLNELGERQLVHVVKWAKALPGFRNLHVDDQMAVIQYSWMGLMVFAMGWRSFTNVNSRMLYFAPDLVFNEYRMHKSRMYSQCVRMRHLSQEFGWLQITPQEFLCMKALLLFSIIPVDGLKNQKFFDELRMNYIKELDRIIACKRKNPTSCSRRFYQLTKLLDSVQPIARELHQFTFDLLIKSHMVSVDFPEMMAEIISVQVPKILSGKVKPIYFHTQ
How it was run: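 Test compounds at 15 concentrations were incubated for 16hr with MDA-kb2 reporter cells in presence of 3.0uM nilutamide (final). Signal: ONE-Glo luciferase luminescence.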
% is scaled to controls: 0 for no effect and ±100 for the full control effect.

COc1ccc(Nc2ccccc2)c(C)c1
inactive: outcome [1] | Potency [2] | Potency [3] | outcome [4] | Potency [5] | Potency [6] | Potency [7] | outcome [8] | Potency [9] | Potency [10] | Potency [11] | Potency [12] | Potency [13] | Potency [14] | Potency [15]

COCCCOc1ccnc(CS(=O)c2nc3ccccc3[nH]2)c1C (configuration not stated)
60.9 µM (active) and inactive: Potency [12]
48.4 µM (active) and inactive: Potency [5]
inactive: outcome [1] | Potency [2] | Potency [3] | outcome [4] | Potency [16] | Potency [17] | Potency [6] | Potency [7] | outcome [8] | Potency [9] | Potency [10] | Potency [11] | Potency [13] | Potency [15]

O=S(=O)(O)c1ccc2ccccc2c1
inactive: outcome [1] | Potency [2] | Potency [3] | outcome [4] | Potency [5] | Potency [6] | Potency [7] | outcome [8] | Potency [9] | Potency [10] | Potency [11] | Potency [12] | Potency [13] | Potency [14] | Potency [15]

Cc1cccnc1
inactive: outcome [1] | Potency [2] | Potency [3] | outcome [4] | Potency [16] | Potency [17] | Potency [5] | Potency [6] | Potency [7] | outcome [8] | Potency [9] | Potency [10] | Potency [11] | Potency [12] | Potency [13] | Potency [14] | Potency [15]

C=C(C)C(=O)OCCOCCOCCOC(=O)C(=C)C
inactive: outcome [1] | Potency [2] | Potency [3] | outcome [4] | Potency [5] | Potency [6] | Potency [7] | outcome [8] | Potency [9] | Potency [10] | Potency [11] | Potency [12] | Potency [13] | Potency [14] | Potency [15]

Cc1cc(C)c(C)cc1C
inactive: outcome [1] | Potency [2] | Potency [3] | outcome [4] | Potency [5] | Potency [6] | Potency [7] | Potency [18] | outcome [8] | Potency [9] | Potency [10] | Potency [11] | Potency [12] | Potency [13] | Potency [14] | Potency [15]

CCCCCCCCCCCCCCCO
inactive: outcome [1] | Potency [3] | outcome [4] | Potency [16] | Potency [5] | Potency [6] | Potency [7] | outcome [8] | Potency [9] | Potency [10] | Potency [11] | Potency [12] | Potency [13] | Potency [14]
30.9 µM (active) and inactive: Potency [2]

CCN(CC)CCCC(C)Nc1ccnc2cc(Cl)ccc12 (configuration not stated)
active: Potency [19] 5800 nM | Potency [11] 119 nM
inactive: activity change, negative = cytotoxicity [1] 1.29% [at 8.39 µM] and -0.194% [at 19 µM] | viability change, negative = cytotoxic [2] 4.99% [at 8.39 µM] and -9.75% [at 19 µM] | viability change, negative = cytotoxic [3] -9.15% [at 8.39 µM] and -19.2% [at 19 µM] | activity change, negative = inhibition [19] -20.4% [at 8.39 µM] | activation [16] 1.76% [at 8.39 µM] and 0.415% [at 19 µM] | activity, negative = inhibition [17] -11.4% [at 8.39 µM] | activity change, negative = cytotoxicity [5] -10.8% [at 8.39 µM] | activity change, negative = cytotoxicity [6] -12.8% [at 8.39 µM] and -6.59% [at 19 µM] | activity change, negative = cytotoxicity [7] -20.4% [at 8.39 µM] and -8.86% [at 19 µM] | activation [18] -0.124% [at 8.39 µM] and -1.51% [at 19 µM] | activation [11] -0.551% [at 19 µM] | activity change, negative = inhibition [12] 0.105% [at 8.39 µM] and 2.39% [at 18.9 µM] | activity change, negative = cytotoxicity [13] 3.8% [at 8.39 µM]

O=C(O)[C@H](O)[C@@H](O)[C@H](O)[C@H](O)CO
inactive: outcome [1] | Potency [2] | Potency [3] | outcome [4] | Potency [5] | Potency [6] | Potency [7] | Potency [10] | activation [11] -0.268% [at 3.27 µM] | Potency [12] | Potency [13] | Potency [14] | Potency [15]
active: Potency [11] 2430 nM

CCc1cccc(C)c1N
inactive: outcome [1] | Potency [2] | Potency [3] | outcome [4] | Potency [5] | Potency [6] | Potency [20] | Potency [7] | outcome [8] | Potency [9] | Potency [10] | Potency [11] | Potency [12] | Potency [13] | Potency [14] | Potency [15]

c1ccc2c(c1)ccc1ccccc12
inactive: outcome [1] | Potency [2] | Potency [3] | outcome [4] | Potency [5] | Potency [6] | Potency [20] | Potency [7] | outcome [8] | Potency [9] | Potency [10] | Potency [11] | Potency [12] | Potency [13] | Potency [14] | Potency [15]

CC(C)c1ccc(S(=O)(=O)O)cc1
inactive: outcome [1] | Potency [2] | Potency [3] | outcome [4] | Potency [16] | Potency [17] | Potency [5] | Potency [6] | Potency [7] | outcome [8] | Potency [9] | Potency [10] | Potency [11] | Potency [12] | Potency [13] | Potency [14] | Potency [15]
